Measured values taken from PubChem BioAssay AID504408 (Broad Institute, 2011).
The whole screen tested about 300,000 compounds, of which about 5,200 (1.7%) were called active.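 The calls were made as follows: active = mean replicate activation of at least 50% with a set share of replicates each reaching 50%; inconclusive = only one of those two conditions met; inactive = mean below 50% and too few replicates reaching it.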 Only a selection was taken, and actives are over-represented in it overall.

Assay: HSF-1 response element luciferase induction – NIH3T3-HGL cells, MG132 stress, luminescence, single point, primary screen (AID 504408);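 also: 0% = median of the neutral control wells and 100% = twice that signal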
Conditions: NIH3T3-HGL HSF-1 luciferase reporter, MG132, 8 h; at 9 µM; hits give high values; 100% = twice DMSO control signal

Row | SMILES | activation
1 | O=C(CNC(=O)C12CC3CC(CC(C3)C1)C2)OCC(=O)N1CCCCC1 | 10.8% (inactive)
2 | COc1ccc(C2CC(c3ccccc3)=NN2C(=O)c2ccc(Cl)c([N+](=O)[O-])c2)cc1 (centres undefined) | 73.2% (active)
3 | COc1cc(NS(=O)(=O)c2ccc3ccccc3c2)c2ncccc2c1 | -10.7% (inactive)
4 | Cc1cc(C)n2nc(C(=O)OC(C)C(=O)c3cc(C)c(C)cc3C)nc2n1 (centres undefined) | 4.08% (inactive)
5 | Cc1ccc(S(=O)(=O)n2cccc2CO)cc1 | 3.66% (inactive)
6 | CCc1ccc(CN2C(=O)c3ccccc3C2C(=O)NCC2CCCO2)cc1 (centres undefined) | 62.2% (active)
7 | COc1ccccc1C(=O)NCCC(=O)NC(C)CCc1ccccc1 (centres undefined) | 0.822% (inactive)
8 | Cc1ccc(NC(=O)c2cnc(SCC(=O)NCC3CCCO3)n(C)c2=O)cc1 (centres undefined) | 7.91% (inactive)
9 | CCCCn1c(N)c(N(CCOC)C(=O)CSCC(=O)Nc2cccc(C)c2)c(=O)[nH]c1=O | 1.06% (inactive)
10 | CC(NC(=O)c1ccccc1SCC(=O)N1CCCC1)c1ccccc1 (centres undefined) | -5.63% (inactive)
11 | O=C(COc1ccccc1)Nc1ccc(F)cc1 | 1.97% (inactive)
12 | CCCCn1c(N)c(N(CC)C(=O)c2ccc(N(C)S(=O)(=O)c3ccc(C)cc3)cc2)c(=O)[nH]c1=O | -9.17% (inactive)
13 | Cc1ccc(S(=O)(=O)c2nnn3c2nc(N2CCN(c4ccccn4)CC2)c2ccccc23)cc1 | 30.6% (inactive)
14 | O=C(NCc1ccco1)c1sc2cccc(F)c2c1Cl | 27.8% (inactive)
15 | Cc1cc(C)nc(S/C=C/C(=O)c2ccccc2)n1 | 111% (active)
16 | Cc1ccc(O)c(NC(=S)NC(=O)COc2ccc(Br)cc2)c1 | 12.4% (inactive)
17 | COc1ccc(C(=O)n2nc(-c3ccc(Cl)cc3)nc2N)cc1OC | 71.9% (active)
18 | Cc1ccc(N2C(=O)SC(N(CC(=O)O)c3ccc(C)cc3)C2=O)cc1 (centres undefined) | 96.4% (active)
19 | COc1ccc(-n2c(-c3ccc(OC)c(OC)c3)n[nH]c2=S)cc1 | 3.03% (inactive)
20 | Cc1ccc(NC(=O)CSc2cccc3cccnc23)c(C)c1 | 4.2% (inactive)
21 | COc1cccc(N2CC(NS(=O)(=O)c3ccc(Cl)cc3)CC2=O)c1 (centres undefined) | 11.2% (inactive)
22 | CCCCN(C(=O)c1ccc(S(=O)(=O)N2CCOCC2)cc1)C1CCS(=O)(=O)C1 (centres undefined) | -15% (inactive)
23 | Cc1ccc(-c2nn(-c3ccc(F)cc3)cc2C(=O)NCC(c2cccs2)N2CCOCC2)cc1 (centres undefined) | -1.83% (inactive)
24 | CCOC(=O)c1ccc(NC(=S)N2CCCC2)cc1 | 17.9% (inactive)

Row | SMILES | activation
25 | O=C(NCCSc1ncc(-c2ccccc2)[nH]1)c1ccco1 | 10.6% (inactive)
26 | O=C(Cc1c(O)c2ccccc2[nH]c1=O)NCc1ccccc1 | 55.5% (active)
27 | CC(Oc1ccc(Cl)cc1)C(=O)OCC(=O)Nc1ncc(Cl)cc1Cl (centres undefined) | 83.9% (active)
28 | CC1CCN(C(=O)COC(=O)c2cc(S(=O)(=O)N3CCOCC3)ccc2Cl)CC1 | -3.43% (inactive)
29 | CCC(CC)NC(=O)CSc1nnc(-c2c[nH]c3ccccc23)o1 | 12.5% (inactive)
30 | COc1ccc(S(=O)(=O)NCCCc2ccccc2)cc1 | -30.2% (inactive)
31 | COC(=O)c1sc(NC(=O)c2csc3c2CCCC3)nc1C | 30.2% (inactive)
32 | O=C(CN1CCOCC1)Nc1cccc([N+](=O)[O-])c1 | 8.61% (inactive)
33 | CCOc1ccc2nc(Nc3nc4ccc(NC(C)=O)cc4s3)sc2c1 | 36.7% (inactive)
34 | Cc1ccc(OCc2nc3ccccc3n2C)cc1 | 75.6% (active)
35 | COc1ccc2nc(SCc3ccccc3)nc(C)c2c1 | 68.9% (active)
36 | Cc1ccc(Cc2nnc(SCC(=O)Nc3ccc(C)cc3C)[nH]c2=O)cc1 | 0.586% (inactive)
37 | O=C(COc1cccc2c1CCNC2=O)NC1CCCCC1 | -2.8% (inactive)
38 | Cc1c(C(=O)OCC(=O)N2CCCC2=O)oc2ccccc12 | 16.8% (inactive)
39 | CCCC(=O)N(CCN1CCOCC1)c1nc2ccc(OCC)cc2s1 | 5.04% (inactive)
40 | COc1ccccc1CCC(=O)OCC(=O)N1CCN(S(=O)(=O)c2ccc(C)cc2C)CC1 | 25.7% (inactive)
41 | CCc1nnc(NC(=O)/C=C/c2ccc(C)o2)s1 | 3.89% (inactive)
42 | COc1ccc(NS(=O)(=O)c2ccc(NC(=S)NC(=O)/C=C/c3ccc(C)cc3)cc2)nn1 | -3.51% (inactive)
43 | CCOc1ccc(NC(=S)N2CCCCCC2)cc1 | 65.8% (active)
44 | Cc1ccc(CSCC(=O)N(C)CC(=O)Nc2ccc(C)cc2)cc1 | -77.8% (inactive)
45 | N#CC1(NC(=O)COC(=O)CSc2ccc(F)cc2)CCCCC1 | 0.517% (inactive)
46 | CC(Oc1ccc(Cl)cc1)C(=O)Nc1ncccn1 (centres undefined) | 9.27% (inactive)
47 | COC(=O)C(C)Oc1ccc2c(c1)O/C(=C\c1cccc(Br)c1)C2=O (centres undefined) | -3.63% (inactive)
48 | Cc1cc(=O)[nH]c(SCC(=O)N2c3ccccc3CC2C)n1 (centres undefined) | -7.41% (inactive)

Row | SMILES | activation
49 | O=C(c1ccc[nH]c1=S)N1CCN(S(=O)(=O)c2ccc(Br)cc2Cl)CC1 | 58% (active)
50 | CCOC(=O)c1c(C)[nH]c(C(=O)OCC(=O)c2ccc(OC)cc2OC)c1C | -6.52% (inactive)
51 | CCCCn1c(N)c(N(CCOC)C(=O)COc2c(C)cccc2C)c(=O)[nH]c1=O | -3.47% (inactive)
52 | CC(=C/c1ccccc1)/C=N/NC(=O)c1cc(C)oc1C | 32% (inactive)
53 | O=C(NCC(c1ccco1)N1CCc2ccccc2C1)c1ccccc1Cl (centres undefined) | 6.39% (inactive)
54 | COc1ccc(C(=O)NC(=S)N2CCCCC2c2cccnc2)cc1OC (centres undefined) | 60.1% (active)
55 | Cc1ccc(N(CC(=O)Nc2cccc(N(C)S(C)(=O)=O)c2)S(C)(=O)=O)cc1 | 0.04% (inactive)
56 | CCCCn1c(N)c(N(CCOC)C(=O)c2sc3ccccc3c2Cl)c(=O)[nH]c1=O | 1.82% (inactive)
57 | C/C(=N\NC(=S)Nc1ccc(C)cc1)c1cc2ccccc2o1 | 7.68% (inactive)
58 | O=C(COC(=O)Cc1ccccc1F)NNC(=O)c1ccc(Cl)cc1 | -9.93% (inactive)
59 | COc1ccc(CC(=O)N/N=C/c2cc([N+](=O)[O-])cc(Br)c2O)cc1 | -6.91% (inactive)
60 | COc1cc(/C=N/O)ccc1OCc1ccc([N+](=O)[O-])cc1 | 118% (active)
61 | CCOC(=O)c1ccc(Nc2cc3ccccc3c(=O)[nH]2)cc1 | -14.6% (inactive)
62 | CC(=O)NCCc1nc2cc(NC(=O)c3ccccc3)ccc2n1C | -16.5% (inactive)
63 | CCN(CC(=O)Nc1c(F)cccc1F)C(=O)c1ccc(Sc2nncn2C)c([N+](=O)[O-])c1 | -3.26% (inactive)
64 | S=C(c1ccc(-c2ccccc2)o1)N1CCCCC1 | 63.6% (active)
65 | Cc1ccc(-c2c3c(=O)n(C)c(=O)n(C)c3cn2-n2cnnc2)cc1 | 89.3% (active)
66 | COc1ccc(/C=N/Nc2ccccc2C(=O)O)cc1 | 12.9% (inactive)
67 | COc1ccc(C(=O)NC(C)CCc2ccccc2)c(OC)c1 (centres undefined) | 15.4% (inactive)
68 | Cc1cccc(C(=O)OC(C)C(=O)NC2CCCc3ccccc32)c1O (centres undefined) | -1.67% (inactive)
69 | Cc1cccc(Nc2nc3c(S(=O)(=O)c4ccccc4)nnn3c3ccccc23)c1C | 8.48% (inactive)
70 | CCC(=O)Nc1ccc2nn(-c3ccc(F)cc3)nc2c1 | 63.6% (active)
71 | COc1cc2c(cc1OC)C(Cc1cc(OC)c(OC)cc1[N+](=O)[O-])=NCC2 | -5.53% (inactive)
72 | CC(=O)Nc1ccc(Nc2nc3c(S(=O)(=O)c4ccc(C)c(C)c4)nnn3c3ccccc23)cc1 | 74.4% (active)

Row | SMILES | activation
73 | COc1cccc(N2CC(NS(=O)(=O)c3cccs3)CC2=O)c1 (centres undefined) | 2.81% (inactive)
74 | CCOC(=O)C1=C(c2ccccc2)NC(=O)NC1c1cc(OC)c(OC)cc1OC (centres undefined) | -12.4% (inactive)
75 | O=C1[C@H]2[C@@H](c3ccc(F)cc3)N3C(=O)N(c4ccc(C(F)(F)F)cc4)C(=O)[C@@]3(Cc3ccccc3)[C@H]2C(=O)N1C1CCCCC1 | -4.57% (inactive)
76 | COn1c(-c2ccc(Cl)cc2Cl)nc2ncccc21 | 22.3% (inactive)
77 | Cc1ccccc1CSCC(=O)NC(=O)NC(C)(C)C | 5.08% (inactive)
78 | COc1ccc(-c2csc3ncnc(N4CCN(S(=O)(=O)c5cccc(F)c5)CC4)c23)cc1 | 2.84% (inactive)
79 | COCn1c(COc2ccccc2)nc2ccccc21 | 23.9% (inactive)
80 | C=CS(=O)c1sc(Cl)c(N2CCOCC2)c1[N+](=O)[O-] (centres undefined) | 103% (active)
81 | Cc1nn(C)cc1C(=O)c1ccccc1 | 5.22% (inactive)
82 | COc1cc(C(=O)NCC(=O)NCCSc2ccc(Br)cc2)cc(OC)c1OC | 7.39% (inactive)
83 | Cc1ccc2nc(NC(=O)C3CSC4(C)CCC(=O)N34)sc2c1 (centres undefined) | 10.5% (inactive)
84 | O=c1c2ccccc2nc2n1C(CSc1ccc(Cl)cc1)CN2 (centres undefined) | -13% (inactive)
85 | Cc1ccc(-c2nn(-c3ccccc3)cc2C(=O)NCCCN2CCCC2=O)cc1 | -4.32% (inactive)
86 | CCN(CC(=O)Nc1c(F)cccc1F)C(=O)c1ccc(S(=O)(=O)N2CCCCC2)cc1 | -12.7% (inactive)
87 | CCC(=O)Nc1ccc2c(c1)nc(CCN1CCN(c3ccccn3)CC1)n2C | 27.9% (inactive)
88 | CS(=O)(=O)N(CC(=O)N1CCc2ccccc2C1)c1ccc(Br)cc1 | -4.09% (inactive)
89 | Cc1cccc(NC(=S)NC(=O)c2ccc(Br)o2)c1 | 78.6% (active)
90 | O=C1c2ccccc2C(=O)N1CCOc1ccc(F)cc1 | 43.4% (inactive)
91 | COc1ccc(-c2c(C#Cc3ccccc3)c3ccccc3n2C)cc1 | 64.2% (active)
92 | CNC(=O)CSc1nnc(CCc2ccccc2)n1-c1ccccc1 | -1.82% (inactive)
93 | COc1ccccc1NC(=O)CCCc1c[nH]c2ccccc12 | -2.42% (inactive)
94 | COC(=O)c1cc(NC(=O)Cc2ccccc2[N+](=O)[O-])ccc1Cl | -11.7% (inactive)
